BAZ2B block = inhibitors of human BAZ2B bromodomain. 360,000 compounds, 4.4% hits. Q9UIF8. Potency, µM (highest dose often 114 µM), for inactives: at the top dose activity change, negative = inhibition, hits mostly inhibitors. AID 504333. AlphaScreen BAZ2B-H3K14Ac peptide displacement; note: % is set by controls: 0 for no effect and ±100 for the full control effect; nearly all actives have a fitted effect of over 60% in size
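Complex of BAZ2B and biotin-H3K14Ac (50 nM apiece) forms over 30 min at RT, then faces library compounds up to 110 uM for another 30 min; AlphaScreen beads added, 20 min dark incubation, luminescence read.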
HP1b binding inh = blocks HP1-beta chromodomain binding to methylated histone tails; P83916; AlphaScreen HP1-beta / biotin-H3K9me3 peptide binding; Potency, µM (series often up to 114 µM), inactives show top-dose activity change, negative = inhibition, hits mostly inhibitors; 390,000 compounds, 0.56% hits; note: nearly all actives have a fitted effect of over 70% in size
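AlphaScreen: HP1-beta (50 nM) preformed 30 min with biotin-H3(1-18)K9me3 peptide (50 nM) in PBS pH 7.4, 0.01% Tween-20. Compound added for 30 min at RT, then streptavidin donor/nickel chelate acceptor beads (10 ug/mL) for 30 min.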
JMJD2A Tudor inh = JMJD2A Tudor domain (human) inhibition; 390,000 compounds, 4.4% hits; Potency, µM (series often up to 114 µM), for the others: at the top dose activity change, negative = inhibition, hits mostly inhibitors; O75164; AlphaScreen JMJD2A-Tudor / H3K4me3 peptide binding; note: % is set by controls: 0 for no effect and ±100 for the full control effect; nearly all actives have a fitted effect of over 50% in size
Sfp inh = inhibitors of Bacillus subtilis Sfp phosphopantetheinyl transferase | Q9F4F7 | Biochemical Sfp PPTase activity, qHTS | Potency, µM, inactives show largest response in the series, negative = inhibition, most hits filed as inhibitors | 310,000 compounds, 3.5% hits | AID 1490;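 note: the enzyme is Sfp with the accession as filed and its product quenches rhodamine fluorescence; 0% = enzyme reaction without inhibitor and -100% = no enzyme wells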
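Reaction rates are the 30-min fluorescence difference (ex 525, em 598 nm) in wells containing 15 nM Sfp, 5 uM rhodamine-CoA and 12.5 uM BHQ-2-YbbR at pH 7.6 with 10 mM MgCl2.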
TDP1 inh = blocks human tyrosyl-DNA phosphodiesterase 1; Potency, µM (doses to about 130 µM), inactives show at the top dose activity change, negative = inhibition, hits mostly inhibitors; AID 485290; recombinant TDP1, AlphaScreen DNA substrate cleavage; 350,000 compounds, 0.28% hits; Q9NUW8; note: % is set by controls: 0 for no effect and ±100 for the full control effect; nearly all actives have a fitted effect of over 40% in size
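Tdp1 1 nM final; 15 min RT w/ cpd; substrate 15 nM, 5 min; beads 10 ug/ml, 10 min; AlphaScreen read. Neg ctrl: no enzyme.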
G9a inh = inhibitors of human histone lysine methyltransferase G9a; AID 504332; Potency, µM (highest dose often 102 µM), for the others: at the highest dose activity, negative = inhibition, most hits filed as inhibitors; 350,000 compounds, 8.8% hits; Q96KQ7; G9a H3K9 monomethylation, AlphaScreen, 2 h; note: % is set by controls: 0 for no effect and ±100 for the full control effect; nearly all actives have a fitted effect of over 75% in size
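Using a bead-based AlphaScreen, monomethylated H3K9 product from 2 h room-temperature reactions (G9a 20 nM, peptide 500 nM, SAM 20 uM) was detected with 0.5 ug/mL rabbit anti-H3K9me1 antibody.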
Numbers without * were called inactive; ? = inconclusive; nt = no result shown; ! = repeats disagree; [ ] = remark or other dose. A selection: hits, their analogues and other compounds. The true share with any hit is near 12%. Calls come from the whole dose curve; as a rule, active = well fitted curve in the direction sought with a large enough effect; inconclusive = small, poorly fitted or top-dose-only effect, or another doubt; inactive = no such curve, though single readings can be large; an effect the other way counts as inactive or inconclusive. Potency is the fitted concentration of half-maximal effect.

SMILES | BAZ2B block | HP1b binding inh | JMJD2A Tudor inh | Sfp inh | TDP1 inh | G9a inh
COc1ccc(CCNCC(=O)Nc2ccc(OC(F)(F)F)cc2)cc1OC | ? | ? | 20µM* | -11% | nt | 32µM*
COc1cc(OC)c(NC(=O)c2nn(C)c3c2COc2ccccc2-3)cc1Cl | -9% | 146% | -9% | nt | -3% | 2.2µM*
Cn1c2c(c3ccccc31)CCN(CCCCN1CCN(c3ccccc3)CC1)C2=O | nt | ? | 50µM* | nt | nt | nt
O=[N+]([O-])c1ccccc1/C=N\Nc1nccs1 | -3% | 6% | -20% | 0% | nt | 19%
CCOc1ccc(C(=O)CCC(=O)Nc2ccc(C)cn2)cc1 | -1% | 10% | -18% | nt | 0%[0.505 µM] | -5%
Cc1ccc(C(=O)NC2(C(F)(F)F)N=C3SCCN3C2=O)cc1 (configuration not stated) | -2% | 24% | 0% | 12% | 0% | 1%[12.7 µM]
Cc1cc2oc(=O)cc(CN3CCN(Cc4ccccc4)CC3)c2cc1Cl | -31% | 12% | -8%[11.4 µM] | -8% | -1% | -20%[59 µM]
COc1ccc(CN(Cc2ccc(C(=O)O)cc2)C(=S)Nc2ccccc2C)cc1OC | -11% | 36% | -16% | -22% | -2% | 45µM*
CCCN1CCC(NC(=O)Nc2ccc(Br)cc2)CC1 | 30% | 27% | -18% | 14% | 5% | 35µM*
C/C(CC(=O)NC1CCCCC1)=N\NC(=O)c1ccccn1 | -30% | 35% | ? | 89µM* | 8% | nt
Cc1ccc(S(=O)(=O)NNC(=O)C(=O)NNS(=O)(=O)c2ccc(C)cc2)cc1 | -38% | 33% | 35µM* | 28% | -5% | 19%
C=CCC1(O)CCOc2ccccc21 (configuration not stated) | nt | nt | nt | -15% | 7% | nt
CC(c1ccccc1)N1C(=O)c2ccc(C(=O)Nc3ccc(Br)cc3C(=O)O)cc2C1=O (configuration not stated) | -8% | -11% | 50µM* | 24% | 2% | nt
CC1Sc2ccc(S(=O)(=O)CCC(=O)N3CCc4ccccc43)cc2NC1=O (configuration not stated) | -22% | -4% | 25µM* | 10% | 0% | -1%
COC(=O)C1=C(C(=O)OC)C2(OC1c1ccccc1C)C(=O)c1ccccc1C2=O (configuration not stated) | 5% | 17% | -13% | -29% | -3% | 14µM*
OC1CC2CCC(C1)N2CCCN1c2ccccc2Sc2ccc(Cl)cc21 (configuration not stated) | nt | -4%[57 µM] | ? | nt | nt | nt
CCOC(=O)N1CCN(C(=S)NC(=O)c2cncc(Br)c2)CC1 | -30% | -11% | -14% | -19% | 0% | 4µM*
CCN1CCN(C(=S)c2ccc(-c3ccccc3)cc2)CC1 | -29% | -9% | -22% | 22µM* | 3% | 32µM*
CC(C)[C@H](NC(=O)c1ccccc1)C(=O)OCc1nnc(-c2ccccc2)o1 | nt | ? | 22µM* | 16% | 3% | -49%
Cc1ccccc1NC(=O)c1cccc(Cn2cc(Br)c([N+](=O)[O-])n2)c1 | -3% | 13% | -5% | 1% | 3% | 19%[12.7 µM]
O=C(NCc1ccccc1)c1ccc(N2CCC3(CC2)CC(c2ccc(Cl)cc2)=NO3)c([N+](=O)[O-])c1 | -34% | -3% | -26% | 19% | nt | ?
CCSCCNC(=O)c1cc(-n2cnnc2)ccc1Cl | 1% | 36% | -7% | -1% | 2% | 2.5µM*
C=Cc1ccc(CN2C(=O)N(c3ccc(C)c(C)c3)S(=O)(=O)c3ccccc32)cc1 | -6% | 25% | -14% | nt | -1% | -6%[59 µM]
CN(C(=O)COC(=O)c1ccc2c(c1)OCO2)C1CCCCC1 | nt | 34%[57 µM] | -8% | nt | -2% | nt
CC(=O)c1cccc(N=c2scc(-c3ccc(S(=O)(=O)N4CCOCC4)cc3)n2CCO)c1 | ? | ? | -34%[57.1 µM] | -9% | -3% | 45µM*
SMILES | BAZ2B block | HP1b binding inh | JMJD2A Tudor inh | Sfp inh | TDP1 inh | G9a inh
O=C(NCc1ccc(F)cc1)c1ccc(Br)o1 | -4% | 41% | -13% | 10% | 0% | ?
O=C(CSc1n[nH]c(-c2ccncc2)n1)Nc1ccccc1C(F)(F)F | 5% | 4% | -34% | -14% | nt | 25µM*
COc1ccc(N(C(=O)c2ccco2)C(C(=O)NC2CCCC2)c2ccccc2)cc1 (configuration not stated) | 2% | 21% | -19% | 12% | nt | 7%
O=C(COc1ccc(S(=O)(=O)N2CCCC2)cc1)N1CCCCC1 | 1% | 20% | -2% | -1% | -1% | 5%
CCOC(=O)c1nnsc1Nc1ccc(C)c(C)c1 | 1% | 71% | 20% | -26% | 5% | 7.1µM*
O=S(=O)(Cc1ccco1)Cc1nc(-c2ccc(Cl)cc2)cs1 | -2% | -6% | -25% | 25µM* | 9% | nt
COc1ccc(/C=C2\N=C(C)OC2=O)cc1OC | -1% | 11% | 1% | -2% | nt | 35µM*
O=S(=O)(c1ccc(Br)cc1)N1CCCN(Cc2cccc(F)c2)CC1 | 13% | 44% | 11% | 6% | -1% | ?
Cc1cc(-c2ccccc2)[nH]c(=O)c1C#N | -2% | 51% | -2%[57.1 µM] | 19% | -5% | -2%
CCCSc1oc(-c2ccco2)nc1S(=O)(=O)c1ccc(Cl)cc1 | 4% | 26% | 2% | nt | -6% | -23%[59 µM]
CCCCNC(=O)C1(NC(=O)Nc2ccc(C)cc2)CCCCC1 | -2% | -11% | -32%[11.4 µM] | 12% | 10% | 11%
COc1cccc(CN(CC2CCCO2)C(=O)c2cc3ccccc3oc2=O)c1 (configuration not stated) | -2% | 41% | -2% | 8% | 3% | 6%
O=C1c2cc([N+](=O)[O-])ccc2-c2cc(Br)c(N=C(NO)C(F)(F)F)cc21 | nt | -4% | ? | nt | nt | nt
O=S(=O)(c1cccc2c(Cl)cccc12)N1CCCNCC1 | nt | nt | nt | -7% | 9%[56.1 µM] | 19µM*!
Nc1cc(N)nc(SCC(=O)NCC(=O)Nc2ccc(F)c(F)c2F)n1 | nt | 28% | -6% | nt | -20% | nt
Cc1cc(C)cc(OCC(=O)N2N=C(C(F)(F)F)CC2(O)C(C)(C)C)c1 (configuration not stated) | -3% | 10% | -9%[57.1 µM] | ? | 0% | 1.6µM*
COc1ccc(-c2nc3ccc(NC(C)=O)cc3c(=O)n2Cc2cccc(Cl)c2)cc1COc1ccc(NC(C)=O)cc1 | nt | -5% | 79µM* | nt | -9% | nt
Cc1c([N+](=O)[O-])c(C(=O)Sc2ccc(Br)cc2)nn1C | 18% | 23% | -6% | -2% | 1% | 25µM*
C=CCN(Cc1cccs1)C(=O)CN1CCN(S(=O)(=O)c2ccc3c(c2)OCCCO3)CC1 | -8% | 70% | -11% | nt | -2%[56.1 µM] | -12%[2.33 µM]
